# ALOX12 inhib = inhibitors of human 12-lipoxygenase (ALOX12); P18054; purified 12-hLO, xylenol orange hydroperoxide absorbance; Potency, µM (highest dose often 57.1 µM), usual class: inhibitors; hit rate 0.12% among 150,000; AID 1452; also: nearly all actives have a fitted effect of over 55% in size
#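 Xylenol orange chromogenic assay: hydroperoxide from 12hLO oxidises Fe(II), giving red-shifted Fe(III)-XO absorbance. Conditions: 150 nM enzyme, 40 uM arachidonic acid, 25 mM Hepes pH 7.0, 0.01% Triton X-100, 30 min, room temperature.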
# HPGD block = blocks human HPGD enzyme activity; purified HPGD, NADH fluorescence kinetic, PGE2 substrate; hit rate 4.3% among 150,000; Potency, µM, usual class: inhibitors; P15428; active = well fitted inhibition curve with a large enough effect, not every such curve was filed as active; inconclusive = small, poorly fitted or top-dose-only effect, or another doubt; inactive = no such curve, though single readings can be large or run the other way
#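 20 nM HPGD preincubated 15 min at room temperature with compound in 50 mM Tris-HCl pH 8, 0.01% Tween 20. Started with 1 mM NAD+ and 30 uM prostaglandin E2; NADH fluorescence (360/450 nm) read 5 times over 30-s intervals, last minus first.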
# ALDH1A1 block = blocks purified human ALDH1A1 activity | P00352 | Purified ALDH1A1, NADH fluorescence, propionaldehyde substrate | Potency, µM (highest dose often 75.3 µM), hits mostly inhibitors | hit rate 7.3% among 220,000 | AID 1030; active = well fitted inhibition curve with a large enough effect, not every such curve was filed as active; inconclusive = small, poorly fitted or top-dose-only effect, or another doubt; inactive = no such curve, though single readings can be large or run the other way
# Target sequence (P00352 whole entry, looked up): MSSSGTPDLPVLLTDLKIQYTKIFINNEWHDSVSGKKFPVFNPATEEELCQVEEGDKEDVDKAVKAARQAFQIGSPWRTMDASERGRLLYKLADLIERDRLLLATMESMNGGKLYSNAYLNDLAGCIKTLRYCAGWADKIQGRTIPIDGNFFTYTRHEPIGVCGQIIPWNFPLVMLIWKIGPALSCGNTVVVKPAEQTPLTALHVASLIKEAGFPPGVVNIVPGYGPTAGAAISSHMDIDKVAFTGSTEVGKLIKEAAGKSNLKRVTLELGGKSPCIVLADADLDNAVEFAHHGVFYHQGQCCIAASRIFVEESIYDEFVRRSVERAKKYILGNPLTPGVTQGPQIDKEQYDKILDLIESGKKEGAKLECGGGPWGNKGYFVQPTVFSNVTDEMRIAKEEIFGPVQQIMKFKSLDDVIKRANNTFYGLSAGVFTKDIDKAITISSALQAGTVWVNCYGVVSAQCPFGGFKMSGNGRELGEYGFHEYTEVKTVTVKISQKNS
# NPSR antag = antagonists of human neuropeptide S receptor cAMP signaling | CHO-NPSR cells, cAMP TR-FRET, antagonist mode | Potency, µM (highest dose often 38.3 µM), hits mostly inhibitors | hit rate 1% among 220,000; also: nearly all actives have a fitted effect of over 50% in size
# IMPase inh = cell-permeable inhibitors of inositol monophosphatase (IMPase) | P97697 | CHO-M1 cells, IP1 accumulation, HTRF TR-FRET ratio | inhibition (IP1 accumulation), % at 46.1 µM | 120,000 tested, under 10 active | AID 901; active = well fitted curve in the direction sought with a large enough effect in the signal ratio, not every such curve was filed as active; inconclusive = small, poorly fitted or top-dose-only effect, or a change in a side signal; inactive = no such curve, though single readings can be large or run the other way; the % refers to the signal ratio;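 also: cells stimulated with carbachol in lithium chloride buffer; higher means more IMPase inhibition seen as more IP1 and lower FRET ratio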
# Target sequence (P97697 whole entry, looked up): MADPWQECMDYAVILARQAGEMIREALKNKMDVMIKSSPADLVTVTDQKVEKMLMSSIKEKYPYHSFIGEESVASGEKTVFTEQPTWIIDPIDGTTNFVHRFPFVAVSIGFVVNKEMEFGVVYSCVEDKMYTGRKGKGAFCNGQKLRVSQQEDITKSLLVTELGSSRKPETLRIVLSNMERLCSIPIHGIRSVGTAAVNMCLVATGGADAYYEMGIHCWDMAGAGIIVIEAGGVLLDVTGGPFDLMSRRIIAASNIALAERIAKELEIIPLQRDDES
#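 The IP-One HTRF competitive assay in carbachol-stimulated CHO-M1 cells quantifies cellular IP1. Compounds spanned up to 46 uM final, and activity is expressed as AC50 from concentration-response fits of the ratio and donor data.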
# IMPase Li inh = cell-permeable IMPase inhibitors with lithium potentiation; CHO-M1 cells, IP1 TR-FRET (IP-One), carbachol + lithium; hit rate 0.35% among 210,000; AID 1457; Potency, µM (top dose mostly 59.4 µM), hits mostly inhibitors;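 also: IP1 builds up when IMPase is blocked and the TR-FRET signal falls; nearly all actives have a fitted effect of over 50% in size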
#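 CHO cells stably expressing M1 receptor (2000/well, cultured 16–30 h) treated 30 min at 37C with compound plus low lithium. Cytosolic IP1 by TR-FRET (665/620 ratio and 620 channel) after 10 min lysis; AC50 by Hill fit.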
# A number is an active result; - = inactive; ? = inconclusive; . = no result given; ! = not confirmed by another sample; [ ] = remark or other dose. Most compounds without a hit are left out; they make up all but 8.9% or so of the library. Unless noted, calls follow the shape of the dose curve; as a rule, active = well fitted curve in the direction sought with a large enough effect; inconclusive = small, poorly fitted or top-dose-only effect, or another doubt; inactive = no such curve, though single readings can be large; an effect the other way counts as inactive or inconclusive.
SMILES,ALOX12 inhib,HPGD block,ALDH1A1 block,NPSR antag,IMPase inh,IMPase Li inh
CCO[C@@H]1OC(C(=O)NCc2ccccc2)=C[C@H](C)[C@H]1CCCO,.,.,-,-,.,-
CC1(C)NC(C)(C)/C(=C\c2cccs2)C(=O)C1=O,.,.,-,-,.,-
C/C(=N\NC(=O)c1ccc2c(c1)OCO2)c1ccc(C(=O)O)s1,.,.,?,-,.,-
CC(C)NC(=O)Cn1nnc(-c2ccc(Cl)cc2)n1,-,.,10µM,-,-,.
O=C(CSc1nnc(-c2ccc(Cl)cc2)n1Cc1ccco1)Nc1ccc2c(c1)OCCO2,?,25µM,5µM,-,-,-
CCn1c(CC(=O)Nc2cccc(Cl)c2Cl)nnc1SCCOc1ccc(OC)cc1,-,-,14µM,-,-,-
C=CCn1c(SCC(=O)Nc2ccc(F)cc2)nc2cc(C(=O)O)ccc2c1=O,.,.,-,-,.,-
COc1ncccc1-c1nnn(-c2ccccc2)n1,.,.,-,-,.,-
CCOC(=O)CC(=O)CSc1ncnc2c1oc1ccccc12,-,14µM,-,?,?,8.9µM
CN(C)c1nc(N(C)C)nc(N(C#N)CN2C(=O)c3ccccc3S2(=O)=O)n1,.,.,20µM,-,.,-
O=C(O)CCC(=O)Nc1ccc(Br)c(Cl)c1,-,-,-,-,-,-
O=C(NOC(=O)c1ccccc1)c1ccccc1,.,.,20µM,-,.,.
COC(=O)c1sccc1NC(=O)c1ccc(OC)cc1,-,?,?,?,-,?
Cc1ccc(S(=O)(=O)NCCNC(=O)c2ccccc2)cc1,-,-,-,-,-,-
Cc1nn(-c2ccccc2)c(Cl)c1C(=O)NCCN(C)C,.,.,-,-,.,-
COC(=O)Oc1ccc(/C=N/NC(=O)CSCc2ccccc2Br)cc1OC,-,-,13µM,-,-,-
CCOC(=O)N1CCN(CC(O)c2ccc3c(c2)CCN3)CC1 (stereo unspecified),-,.,18µM,-,-,.
O=C(C1CCCCC1)N1CCC(n2nnc3ccccc32)CC1,-,-,14.1µM,-,-,-
Cc1sc(N2C(=O)C3C4C=CC(C4)C3C2=O)c(C#N)c1C (stereo unspecified),-,-,?,-,.,-
COc1ccc(N=C2SC(CC(=O)Nc3ccc(F)cc3)C(=O)N2Cc2ccco2)cc1 (stereo unspecified),-,-,3.5µM,-,.,-
COC(=O)c1c(C)[nH]c(C(=O)CSc2nnnn2-c2ccccc2)c1C,-,-,-,-,-,-
O=C1CC(Sc2nnc(-c3ccccc3)o2)C(=O)N1c1ccccc1 (stereo unspecified),-,22µM,1.8µM,-,?,?
O=C(N/N=C/c1cccnc1)c1ccc(S(=O)(=O)N2CCCCCC2)cc1,.,.,.,-,.,.
COC(=O)c1cc2ccccn2c2c(C(=O)OC)c(C(=O)OC)cc1-2,-,-,-,-,-,-
C=CCN1C(=O)/C(=c2\sc3nc(=O)c(Cc4ccc(OC)c(OC)c4)nn3c2=O)c2ccccc21,.,.,3.2µM,-,.,.
SMILES,ALOX12 inhib,HPGD block,ALDH1A1 block,NPSR antag,IMPase inh,IMPase Li inh
Cn1nnnc1SCC(=O)Nc1ccc(Oc2ccc(Cl)cc2)cc1,-,-,-,-,-,-
CN1Cc2sc(NC(=S)NC(=O)c3ccccc3)c(C#N)c2CC1(C)C,.,.,.,-,.,.
CCOc1ccc(N(Cc2cc3ccc(C)cc3[nH]c2=O)C(=O)COC)cc1,-,-,17.8µM,-,-,-
COc1ccc(CNC(=O)c2sc(=S)n(-c3ccccc3)c2N)cc1,.,.,.,-,.,.
C/C(=N\Nc1ccc(C(=O)O)cc1)c1nc2ccccc2n1C,-,15.8µM,-,-,-,-
CCOC(=O)c1ccc(NC(=S)NCCC2=CCCCC2)cc1,25µM,14µM,?,-,-,-
NC(=S)NN=C1C2CC3CC(C2)CC1C3,.,.,25µM,-,.,-
NC(=O)CS(=O)(=O)c1nc2ccccc2n1Cc1ccccn1,.,.,-,-,.,-
CSc1ccc(NC(=O)CC(C)=O)cc1,-,-,-,-,-,-
O=C(c1cc2nc(-c3cccs3)cc(C(F)(F)F)n2n1)N1CCCc2ccccc21,-,14.1µM,-,?,-,-
O=c1c2ccccc2c(C=NCc2ccccn2)c(O)n1-c1ccccc1,-,?,-,-,.,-
Cc1cccc(C)c1OCCN1C(=O)NC(C)(c2ccccc2)C1=O (stereo unspecified),.,.,-,-,.,-
CC(=O)Nc1sc(NC(=O)c2ccc(Cl)cc2)nc1-c1cccs1,-,-,-,-,-,-
COc1ccccc1C1C([N+](=O)[O-])=CC([N+](=O)[O-])=CN1C (stereo unspecified),-,-,13µM,-,.,-
O=C(OCC(=O)c1cccs1)c1ccccc1,-,14µM,13µM,-,-,-
O=C(NCc1ccco1)Nc1ccc(OC(F)(F)F)cc1,.,.,-,-,.,.
Cc1noc(C)c1COC(=O)COc1ccc2c(C)cc(=O)oc2c1,-,?,?,-,-,-
Cc1ccccc1Nc1nc(N)nc(CSCc2c(C)noc2C)n1,-,-,14.1µM,-,-,-
CSc1ccccc1C(=O)Nc1nccs1,-,15.8µM,?,-,-,-
COc1cccc(Cn2c(OCC3CCCO3)nc3c2c(=O)n(C)c(=O)n3C)c1 (stereo unspecified),-,-,7.1µM,-,.,-
C[C@H](NS(=O)(=O)c1ccccc1)C(=O)OCC(=O)NC(=O)Nc1ccc2c(c1)OCCO2,-,-,14µM,-,.,-
Cn1cnnc1SCC(=O)OCN1C(=O)c2ccccc2C1=O,-,-,-,-,-,-
COc1ccc(/C=C2\CN(Cc3ccccc3)C/C(=C\c3ccc(OC)cc3)C2=O)cc1,-,-,16µM,-,.,-
COc1cc2c(cc1NC(=O)CSc1ccccn1)oc1ccccc12,-,-,-,?,-,-
O=C(COC(=O)CCC(=O)c1cccs1)Nc1ccccc1[N+](=O)[O-],.,.,-,-,.,-
SMILES,ALOX12 inhib,HPGD block,ALDH1A1 block,NPSR antag,IMPase inh,IMPase Li inh
Cc1nc(NC(=S)Nc2ccccc2)sc1C,.,.,22µM,1.3µM,.,-
O=C(Nc1cccnc1)c1noc2c1CCCC2,-,-,22µM,?,-,-
COc1ccc(C(=O)NC(=S)NNC(=O)[C@H]2C[C@@H]2c2ccccc2)cc1OC,.,.,?,-,.,.
COc1ccc(-c2c[n+]3c(n2-c2ccccc2)CCCCC3)cc1,-,-,-,-,-,-
COc1cccc(SCc2noc(C(=O)NCc3ccccc3)c2C(=O)NCc2ccccc2)c1,.,.,.,-,.,.
O=C(Oc1ccc2c(-c3ccccc3)cc(=O)oc2c1)C1CCCCC1,-,?,2.2µM,-,-,-
O=C(Oc1ccc2ccc(=O)oc2c1)c1cccs1,-,-,?,-,.,-
Cc1nnc(SCc2nnc(-c3cccs3)o2)n1C,.,.,-,-,.,-
